Screens: PubChem BioAssay, National Center for Advancing Translational Sciences (NCATS)
Hits are enriched below; roughly 0.95% of the tested compounds scored in any of these assays.
Giardia FBPA inh-1: inhibitors of Giardia lamblia fructose-1,6-bisphosphate aldolase. Potency, µM (highest dose often 59.6 µM), for the others: top-dose activity, negative = inhibition, actives largely listed as inhibitors. AID 2451. purified Giardia FBPA. A8B2U2. 0.71% of 290,000 active; note: nearly all actives have a fitted effect of over 55% in size
Target sequence (A8B2U2 whole entry, looked up): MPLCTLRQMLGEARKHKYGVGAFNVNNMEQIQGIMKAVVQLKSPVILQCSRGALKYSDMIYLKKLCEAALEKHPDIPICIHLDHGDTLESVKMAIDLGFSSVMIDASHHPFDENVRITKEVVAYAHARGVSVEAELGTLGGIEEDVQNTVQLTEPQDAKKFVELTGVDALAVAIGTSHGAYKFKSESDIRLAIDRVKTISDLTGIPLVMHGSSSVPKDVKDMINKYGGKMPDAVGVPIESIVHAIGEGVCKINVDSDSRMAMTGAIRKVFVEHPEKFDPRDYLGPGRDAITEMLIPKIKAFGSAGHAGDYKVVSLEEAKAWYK
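Giardia FBPA (40 nM reagent) was preincubated 10 min at RT with compound (up to 57.5 uM final), then substrate plus GAPDH/TPI/NAD/arsenate coupling system with diaphorase/resazurin was added; resorufin fluorescence (525/598 nm) was read after 20 min.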
Tb PYK inh: inhibitors of Trypanosoma brucei pyruvate kinase. Q57TT1. TbPYK enzyme, Kinase-Glo Plus ATP luminescence, 45 min. Potency, µM (top dose mostly 76.8 µM), for inactives: at the top dose activity, negative = inhibition, usual class: inhibitors. 0.12% of 410,000 active. AID 624173; note: nearly all actives have a fitted effect of over 50% in size
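Readout: single end-point luminescence (Kinase-Glo Plus, 10 min). Reaction conditions were TbPYK/substrate plus 130 uM ADP, 45 min at RT, pH 7.2 TEA buffer. No-enzyme wells served as controls, and data were normalized before concentration-response fitting.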
LmPK inh: inhibitors of Leishmania mexicana pyruvate kinase | Potency, µM (titrated, usually from 57.5 µM), for the others: top-dose activity change, negative = inhibition, hits mostly inhibitors | 0.37% of 290,000 active | purified LmPK, Kinase-Glo ATP luminescence, 1 h
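In 50 mM imidazole pH 7.2 with 7 mM MgCl2, LmPK (0.1 nM) turned over PEP (0.5 mM) and ADP (0.1 mM) for 1 h at room temperature. Luciferase read-out of ATP.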
RE007 growth inh: less growth of the S. pombe RE007 Vpr strain | S. pombe RE007 Vpr strain, BacTiter-Glo ATP luminescence, 24 h | Potency, µM (doses to about 92.2 µM), for inactives: top-dose activity change, negative = less growth, usual class: inhibitors | 0.21% of 360,000 active; active = well fitted falling curve with a large enough effect; inconclusive = small, poorly fitted or top-dose-only effect; inactive = no such curve, though single readings can be large or run the other way; note: nearly all actives have a fitted effect of over 50% in size
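Fission yeast strain RE007, carrying one chromosomally integrated HIV-1 vpr copy, was seeded at OD 0.01 in PMG+AL medium with 23 nL pinned compound. After 24 h at 30 °C and 99% humidity, viability was read by BacTiter-Glo luminescence.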
Giardia growth: blocks growth of Giardia lamblia trophozoites | Giardia lamblia trophozoite growth inhibition | AID 2785 | 5% of 1,500 active | Potency, µM (highest dose often 57.5 µM), without a hit: at the highest dose activity change, negative = inhibition, most hits filed as inhibitors | shares compounds with Giardia FBPA inh-1;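 note: trophozoites exposed to compound for 48 h at 37 °C; nearly all actives have a fitted effect of over 70% in size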
Mammal cell tox: mammalian cytotoxicity of Giardia aldolase inhibitor hits. shares compounds with Giardia FBPA inh-1. mammalian cell viability counter-screen, qHTS. Potency, µM (series often up to 57.5 µM), without a hit: at the highest dose viability change, negative = toxicity, hits mostly inhibitors. 4% of 1,500 active;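 note: Chinese hamster ovary cells used as mammalian cytotoxicity surrogate; viability measured as cellular ATP by luminescence; compound exposure lasted 48 h before reading; nearly all actives have a fitted effect of over 60% in size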
Giardia FBPA inh-2: confirmation of Giardia fructose-bisphosphate aldolase inhibitors | purified Giardia aldolase enzyme activity, qHTS | 5% of 1,500 active | Potency, µM (titrated, usually from 57.5 µM), without a hit: at the top dose activity change, negative = inhibition, usual class: inhibitors | AID 2787 | shares compounds with Giardia FBPA inh-1; note: nearly all actives have a fitted effect of over 45% in size
Rabbit FBPA inh: rabbit FBP aldolase inhibition by Giardia aldolase hits; shares compounds with Giardia FBPA inh-1; Rabbit muscle FBPA enzyme inhibition, selectivity counter-screen; Potency, µM (highest dose often 57.5 µM), inactives show at the highest dose activity, negative = inhibition, usual class: inhibitors; 4% of 1,500 active; AID 2794; note: nearly all actives have a fitted effect of over 60% in size
GAPDH coupling: counter-screen for Giardia aldolase inhibitors: GAPDH coupling enzyme | shares compounds with Giardia FBPA inh-1 | GAPDH coupling enzyme counterscreen, biochemical, qHTS | Potency, µM (top dose mostly 57.5 µM), without a hit: top-dose activity change, negative = inhibition, usual class: inhibitors | 6% of 1,500 active | AID 2795; note: nearly all actives have a fitted effect of over 55% in size
The depositor's hits bear a star; ? = inconclusive; nt = no result shown; [ ] = remark or other dose. Unless noted, calls come from the whole dose curve; as a rule, active = well fitted curve in the direction sought with a large enough effect; inconclusive = small, poorly fitted or top-dose-only effect, or another doubt; inactive = no such curve, though single readings can be large; an effect the other way counts as inactive or inconclusive. % is set by controls: 0 for no effect and ±100 for the full control effect; potency is the fitted concentration of half-maximal effect.

SMILES	Giardia FBPA inh-1	Tb PYK inh	LmPK inh	RE007 growth inh	Giardia growth	Mammal cell tox	Giardia FBPA inh-2	Rabbit FBPA inh	GAPDH coupling
COc1cc(N2CCC(N3CCN(C)CC3)CC2)ccc1Nc1ncc(Cl)c(Nc2ccccc2S(=O)(=O)C(C)C)n1	nt	-24%	nt	nt	nt	nt	nt	nt	nt
OCCCc1n[nH]c(=S)n1-c1ccccc1	-26%	-2%	5%	-17%	nt	nt	nt	nt	nt
Cc1ccc(C(=O)Nc2ncc([N+](=O)[O-])s2)cc1	16µM*	-18%	?	?	?	40µM*	?	25µM*	28µM*
CC1(C(=O)NS(=O)(=O)c2ccc(Cl)cc2)CCN1C(=O)c1ccco1 (stereo unspecified)	nt	-1%	nt	-11%	nt	nt	nt	nt	nt
CC(=O)OC1CC(OC2C(O)CC(OC3C(O)CC(O[C@H]4CC[C@]5(C)C6CC[C@]7(C)[C@@H](C8=CC(=O)OC8)[C@@H](O)C[C@]7(O)[C@@H]6CC[C@@H]5C4)OC3C)OC2C)OC(C)C1OC1OC(CO)C(O)C(O)C1O (stereo partly specified)	nt	1%	nt	nt	nt	nt	nt	nt	nt
C=CCn1c(COc2cccc3ccc(C)nc23)nnc1SCC(=O)O	14µM*	0%	-6%	13%	-19%	9%	-6%	4%	2%
CC1(C)CC(=O)C(C=Nc2ccccc2C(=O)O)=C(O)C1	-3%	1%	2%	11%	nt	nt	nt	nt	nt
Cn1c(=O)[nH]c(=O)c2c1nc(Br)n2Cc1ccc(Cl)cc1	nt	-8%	nt	15%	nt	nt	nt	nt	nt
COc1cc(OC)cc(C(=O)N2CCN(Cc3ccccc3[N+](=O)[O-])CC2)c1	18µM*	10%	-1%	21%	-1%[10.4 µM]	1%	7%	17%	6%
CC(=O)Oc1ccccc1Cn1c(C)c(C(=O)NCCC#N)sc1=O	nt	2%	nt	0%[18.4 µM]	nt	nt	nt	nt	nt
C(=C\CSc1ncn[nH]1)/CSc1ncn[nH]1	?	0%	-7%	39%	0%[38.3 µM]	4%	-2%	1%	2%
CC1CCCCN1S(=O)(=O)c1ccc(C(=O)Nc2nnc(-c3ccccn3)o2)cc1 (stereo unspecified)	18µM*	-6%	5%[11.5 µM]	-11%	24%	10%	23%	22%	0%
O=C(CN1CCOCC1)Nc1nc2ccc(Cl)cc2s1	6.3µM*	1%	0%	-8%	-5%	-20%	5%	8%	7%
CC(C)c1ccc(NC(=O)C2CCN(S(=O)(=O)c3cccc4nonc34)CC2)cc1	nt	4%	nt	nt	nt	nt	nt	nt	nt
Cc1cccc2c1c(N=NC(N)=S)c(O)n2C1OC(CO)C(O)C(O)C1O (stereo unspecified)	?	-5%	2%	18%	nt	nt	nt	nt	nt
CCC(=O)O[C@@H]1[C@H](C)O[C@H](O[C@H]2[C@@H](N(C)C)[C@H](O)[C@@H](O[C@@H]3[C@@H](CC=O)C[C@@H](C)[C@@H](O)/C=C\C=C/C[C@@H](C)OC(=O)C[C@@H](OC(=O)CC)[C@H]3OC)O[C@H]2C)C[C@]1(C)O	1%[21.7 µM]	-5%[33.2 µM]	nt	nt	nt	nt	nt	nt	nt
O=C(Nc1nnc(-c2ccncc2)o1)c1cccc(N2C(=O)CCC2=O)c1	20µM*	1%	3%[11.5 µM]	3%	-7%[10.4 µM]	-15%	7%	8%	9%
Nc1nc(-c2cccc(F)c2)cs1	11µM*	-23%	-8%	?	20%[10.4 µM]	-5%	5%	5%	13%
CCOC(=O)c1cccc(NC(=S)NC(=O)c2cccnc2)c1	10µM*	-5%	3%	-6%	-12%[38.3 µM]	3%	-10%	-10%	-2%
CSc1ccc(CN(C)CC(=O)Nc2ccc(NC(C)=O)cc2)cc1	3%	-3%	5%[11.5 µM]	1%	nt	nt	nt	nt	nt
CCCNC(=O)C1(C)CCCN(Cc2ccccc2C#N)C1 (stereo unspecified)	nt	10%	nt	12%[18.4 µM]	nt	nt	nt	nt	nt
C/C(=N\NC(=O)c1ccc(Cl)c(Cl)c1)c1ccccn1	?	0%	-4%	?	-3%[38.3 µM]	2.9µM*	1%	-4%	1%
COCc1nnc(NC(=O)c2ccc(S(=O)(=O)N3CCCc4ccccc43)cc2)o1	18µM*	0%	-5%	16%	1%[10.4 µM]	-12%	-2%	11%	0%
